Reference: PubChem BioAssay (NCI)
Compounds without any hit were thinned out: in the full panel of roughly 83,000, 20% have a hit.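 Compound tested at a single concentration for 48 hours in 96-well plates; a percent growth value below 10 was scored as active.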 Active and inactive are the calls of the source.

Experiments:
Assay in all cases: NCI-60 one-dose screen, 48 h (100 = growth as untreated, 0 = no growth, -100 = all killed)
Details in all cases: 10 µM unless noted
[1] = test system: SK-MEL-2 melanoma
[2] = test system: EKVX NSCLC
[3] = test system: SN12C renal
[4] = test system: UO-31 renal
[5] = test system: TK-10 renal
[6] = test system: ACHN renal
[7] = test system: CAKI-1 renal
[8] = test system: A498 renal
[9] = test system: CCRF-CEM leukemia
[10] = test system: MOLT-4 leukemia

Measured: growth

COc1cc2c(c(OC)c1OC)CCC(c1cccc(C(=O)Nc3ccc([N+](=O)[O-])cc3)c1)O2 (stereo not given)
inactive: [1] 43% | [2] 55.4% | [3] 51.1% | [4] 29.3% | [5] 57.8% | [6] 40.7% | [7] 50.5% | [8] 25.5% | [9] 15.1%
active: [10] 4.06%

CNC(=O)c1cc(Oc2ccc3nc(NC(=O)NC(C)C)sc3c2)ccn1
inactive: [1] 89.9% | [2] 93.7% | [3] 86.3% | [4] 79.2% | [5] 88.6% | [6] 94% | [7] 91.9% | [8] 51.4% | [9] 64.4% | [10] 40.7%

COc1cc(CNC(=O)CCCC/C=C/C(C)C)ccc1OCc1cn(-c2cccc([N+](=O)[O-])c2)nn1
inactive: [1] 88.4% | [2] 95.1% | [3] 89.5% | [4] 74.7% | [5] 105% | [6] 81.7% | [7] 79% | [8] 78.9% | [9] 90.2% | [10] 86.6%

Cc1nc2ccccc2c(/C=C/c2ccc(Cl)cc2)c1C(=O)/C=C/c1ccccc1
active: [1] -14.1% | [4] -38% | [6] 5.92% | [7] 4.04% | [9] 6.45% | [10] 5.35%
inactive: [2] 31.5% | [3] 20.6% | [5] 17.7% | [8] 44%

Cc1cccc(CN(Nc2ccccc2)c2ccccc2)n1
inactive: [1] 115% | [2] 79.4% | [3] 97.8% | [4] 91.8% | [5] 108% | [6] 102% | [7] 87.3% | [8] 98% | [9] 91.2% | [10] 91.1%

CC(=O)O[C@H]1C[C@@]2(C)[C@@H](C[C@@H](O)[C@H]3[C@@]4(C)CC[C@H](N5CCCC5)[C@@H](C)[C@@H]4CC[C@@]32C)/C1=C(\CCC=C(C)C)C(=O)O
active: [10] -57.9%
inactive: [1] 100% | [2] 94% | [3] 98.4% | [4] 81.2% | [5] 95.1% | [6] 102% | [7] 91.6% | [8] 104% | [9] 42.8%

C#Cc1cccc(Nc2nc(Cl)nc3cc(NC(=O)CCl)ccc23)c1
active: [1] -75.9% | [2] -76.5% | [3] -70.7% | [4] -96% | [5] -96.3% | [6] -98% | [7] -96.9% | [9] -17.4% | [10] -24.9%
inactive: [8] 59.6%

O=C(Nc1ccc2[nH]ncc2c1)c1csc(Nc2ccccc2)n1
inactive: [1] 29.6% | [2] 45.8% | [3] 41.1% | [4] 45.5% | [5] 48.1% | [6] 56.5% | [7] 36.5% | [8] 22.2% | [9] 19.4% | [10] 43.9%

O=C(Nc1ccccc1C(F)(F)F)C1=NCCCCN1
inactive: [1] 104% | [2] 93.1% | [3] 98% | [4] 86.2% | [5] 98.8% | [6] 103% | [7] 96.6% | [8] 97.1% | [9] 102% | [10] 99.2%

CSc1nc(N)c2c(n1)NC(c1ccccc1)C1CCc3ccccc3C1=N2 (stereo not given)
inactive: [1] 30.1% | [2] 40.9% | [3] 65.7% | [4] 43% | [5] 112% | [6] 72.3% | [7] 48.2% | [8] 42.7% | [9] 20% | [10] 27.9%

CN(C)CCOc1ccc(/C(=C(/CCCCCCCCCC[P+](c2ccccc2)(c2ccccc2)c2ccccc2)c2ccccc2)c2ccccc2)cc1
active: [1] -75.9% | [2] -86.1% | [3] -86.2% | [4] -90.3% | [5] -82.7% | [6] -95.8% | [7] -93.2% | [8] -92.9% | [9] -56% | [10] -60%

Nc1ncc(-c2ccc3ncnc(N4CCc5ccc(Cl)cc54)c3c2)cn1
active: [1] -53.3% | [2] 2.36% | [3] 7.41% | [4] -21.7% | [5] -30.3% | [6] 3.09% | [7] 5.95% | [8] -55.2% | [9] 4.45% | [10] -39%

Cc1nc2cccc(NCc3ccc(C(=O)NO)cc3)c2c(=O)n1-c1ccccc1
inactive: [1] 61.7% | [2] 61.8% | [3] 63.2% | [4] 17% | [5] 15.9% | [6] 30.5% | [7] 28% | [8] 41.3% | [9] 13.4% | [10] 11.5%
